Among the data in PubChem BioAssay (NCATS) are Potency values, retold here.

The structures appear in SMILES notation. Records with an inconclusive call do not appear. The list shows a part of the results. Where a call stands in place of a potency, no number is given. The source made the active and inactive calls. Calls follow the shape of the dose curve; as a rule, active = well fitted curve in the direction sought with a large enough effect; inconclusive = small, poorly fitted or top-dose-only effect, or another doubt; inactive = no such curve, though single readings can be large; an effect the other way counts as inactive or inconclusive. Bridge positions count the residues as written; N and C are the ends. Peptide text beside a SMILES is read from it.

Sequence of ATPase family AAA domain-containing protein 5 (Homo sapiens) (Q96QE3 whole entry, looked up, the tested form may be a part): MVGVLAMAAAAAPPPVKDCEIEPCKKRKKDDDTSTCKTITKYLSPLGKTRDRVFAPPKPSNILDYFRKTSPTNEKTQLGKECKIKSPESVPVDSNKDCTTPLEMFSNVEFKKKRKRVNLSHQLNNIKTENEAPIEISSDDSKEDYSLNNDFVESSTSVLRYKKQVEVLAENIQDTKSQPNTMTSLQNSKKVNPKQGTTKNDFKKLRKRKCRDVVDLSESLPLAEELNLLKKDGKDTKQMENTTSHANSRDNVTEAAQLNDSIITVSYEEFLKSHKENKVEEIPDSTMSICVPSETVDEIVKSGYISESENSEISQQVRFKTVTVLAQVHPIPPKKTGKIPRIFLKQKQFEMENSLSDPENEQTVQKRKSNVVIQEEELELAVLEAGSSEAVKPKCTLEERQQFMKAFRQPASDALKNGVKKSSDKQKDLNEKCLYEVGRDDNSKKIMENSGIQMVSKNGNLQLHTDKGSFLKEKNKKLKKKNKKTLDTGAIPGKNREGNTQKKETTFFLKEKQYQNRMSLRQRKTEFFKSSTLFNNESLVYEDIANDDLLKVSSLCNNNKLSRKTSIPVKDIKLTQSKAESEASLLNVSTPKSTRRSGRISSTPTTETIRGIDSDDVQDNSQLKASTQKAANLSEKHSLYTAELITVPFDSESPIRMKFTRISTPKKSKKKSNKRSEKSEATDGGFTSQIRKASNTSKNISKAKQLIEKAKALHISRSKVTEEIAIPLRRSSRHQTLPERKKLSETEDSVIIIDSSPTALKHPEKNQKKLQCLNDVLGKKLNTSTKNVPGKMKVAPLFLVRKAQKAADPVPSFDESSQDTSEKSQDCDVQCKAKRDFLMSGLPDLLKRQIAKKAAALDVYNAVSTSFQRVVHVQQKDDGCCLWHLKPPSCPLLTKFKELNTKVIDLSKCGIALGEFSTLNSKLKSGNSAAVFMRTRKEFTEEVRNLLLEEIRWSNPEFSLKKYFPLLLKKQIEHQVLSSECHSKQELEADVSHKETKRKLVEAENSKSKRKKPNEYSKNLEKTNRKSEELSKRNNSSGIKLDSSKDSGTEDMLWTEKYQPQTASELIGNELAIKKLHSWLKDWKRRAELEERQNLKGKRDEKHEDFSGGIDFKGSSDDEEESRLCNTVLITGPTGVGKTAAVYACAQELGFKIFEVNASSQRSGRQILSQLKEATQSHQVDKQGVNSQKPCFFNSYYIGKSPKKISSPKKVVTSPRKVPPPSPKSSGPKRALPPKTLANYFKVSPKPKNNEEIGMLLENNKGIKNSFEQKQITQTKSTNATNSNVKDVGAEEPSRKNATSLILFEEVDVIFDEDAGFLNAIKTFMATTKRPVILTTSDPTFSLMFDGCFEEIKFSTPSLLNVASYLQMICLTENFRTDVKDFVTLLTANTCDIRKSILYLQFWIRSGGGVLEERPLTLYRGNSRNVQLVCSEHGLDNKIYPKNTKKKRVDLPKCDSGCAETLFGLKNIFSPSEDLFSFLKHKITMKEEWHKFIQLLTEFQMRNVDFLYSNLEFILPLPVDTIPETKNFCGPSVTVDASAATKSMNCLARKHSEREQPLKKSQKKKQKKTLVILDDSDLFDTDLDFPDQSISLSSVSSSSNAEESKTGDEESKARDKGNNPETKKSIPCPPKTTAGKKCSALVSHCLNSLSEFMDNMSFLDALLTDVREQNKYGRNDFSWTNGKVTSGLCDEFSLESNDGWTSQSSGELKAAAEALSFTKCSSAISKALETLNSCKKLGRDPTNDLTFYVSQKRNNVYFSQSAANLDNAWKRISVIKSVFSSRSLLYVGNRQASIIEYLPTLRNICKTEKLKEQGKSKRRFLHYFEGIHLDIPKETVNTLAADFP
Sequence of Luciferin 4-monooxygenase (Photinus pyralis) (P08659 whole entry, looked up): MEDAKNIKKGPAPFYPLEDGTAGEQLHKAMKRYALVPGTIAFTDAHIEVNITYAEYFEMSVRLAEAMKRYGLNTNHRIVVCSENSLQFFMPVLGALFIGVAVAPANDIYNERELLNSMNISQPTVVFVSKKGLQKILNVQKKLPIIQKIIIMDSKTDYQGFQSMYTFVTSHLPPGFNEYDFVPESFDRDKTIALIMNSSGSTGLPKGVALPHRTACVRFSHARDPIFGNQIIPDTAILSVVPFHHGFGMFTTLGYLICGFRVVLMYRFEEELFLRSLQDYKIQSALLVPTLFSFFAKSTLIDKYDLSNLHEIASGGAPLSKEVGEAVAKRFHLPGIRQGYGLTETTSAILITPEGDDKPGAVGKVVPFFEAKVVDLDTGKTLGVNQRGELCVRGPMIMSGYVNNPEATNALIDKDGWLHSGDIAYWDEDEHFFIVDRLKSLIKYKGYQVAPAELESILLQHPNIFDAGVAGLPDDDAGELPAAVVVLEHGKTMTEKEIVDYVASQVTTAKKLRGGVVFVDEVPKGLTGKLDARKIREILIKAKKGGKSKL

The first test addresses Luciferin 4-monooxygenase (Photinus pyralis) (UniProt P08659). As to the kind of experiment: Biochemical firefly luciferase enzyme assay for NPC (AID 624030).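 Also: purified P. pyralis luciferase at 10 nM with luciferin and ATP substrate; nearly all actives have a fitted effect of over 70% in size.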 The following applies: purified P. pyralis luciferase, luminescence, 5 min; series mostly up to 58.6 µM. The method in brief: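 Purified P. pyralis luciferase at 10 nM in 50 mM Tris Acetate (final), luminescence read within 5 minutes of enzyme addition to compounds. Activity normalised to PTC124 versus DMSO; concentration-response curves classed by r2, magnitude and activity.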
On to `CC1(C)C(C(=O)O)N2C(=O)CC2S1(=O)=O` (stereo not given), for which the Potency entry was “inactive”.

`CS(=O)(=O)NC(=O)CCC/C=C\C[C@H]1C(=O)C[C@@H](O)[C@@H]1/C=C/[C@@H](O)COc1ccccc1`: the Potency entry was “inactive”.

With `CN1C2CCC1CC(NC(=O)n1c(=O)[nH]c3ccccc31)C2` (stereo not given), the Potency result was “inactive”.

`CO[C@H]1[C@@H](O)[C@H](N)[C@@H](O[C@H]2O[C@@H]([C@H](C)N)CC[C@H]2N)[C@H](O)[C@@H]1N(C)C(=O)CN`: the Potency entry is “inactive”.

For `O=C1C=C(CO)OCC1=O`, the Potency entry is “inactive”.

Regarding `NCCCCC(NC(=O)C1CCCN1C(=O)C1CSSCC(N)C(=O)NC(Cc2ccccc2)C(=O)NC(Cc2ccccc2)C(=O)NC(CCC(N)=O)C(=O)NC(CC(N)=O)C(=O)N1)C(=O)NCC(N)=O` (stereo not given) (H-CFFQNCPKG-NH2; disulfide 1-6; configuration not given here), the Potency result was “inactive”.

Consider `CCCCCCC(=O)O[C@@H]1CC[C@H]2[C@@H]3CCc4cc(O)ccc4[C@H]3CC[C@]12C`, for which the Potency entry was “inactive”.

Consider `CC(=O)OCC(=O)[C@@]1(O)[C@H](C)C[C@H]2C3C[C@H](F)C4=CC(=O)C=CC4(C)C3[C@@H](O)CC21C` (stereo not given in full), for which the Potency entry is “inactive”.

As for `OCC1OC(OC2C(CO)OC(OC3C(CO)OC(O)C(O)C3O)C(O)C2O)C(O)C(O)C1O` (stereo not given), the Potency result is “inactive”.

On to `CC12C=CC(=O)C=C1CCC1C2C(O)CC2(C)C1CCC2(O)C(=O)COC(=O)CCC(=O)O` (stereo not given), for which the Potency entry is “inactive”.

Regarding `CO[C@@H]1[C@@H]([C@H](C)[C@@H]2O[C@@]3(CC[C@@](C)([C@H]4CC[C@@](C)([C@H]5O[C@H]([C@H]6O[C@](C)(O)[C@H](C)C[C@@H]6C)C[C@H]5O[C@H]5C[C@@H](OC)[C@H](OC)[C@@H](C)O5)O4)O3)C[C@@H](O)[C@@H]2C)O[C@@](O)(CC(=O)O)[C@H](C)[C@H]1OC`, the Potency entry is “inactive”.

For `CC[C@@H]1OC(=O)C[C@H](O)[C@@H](C)[C@@H](O[C@H]2O[C@@H](C)[C@H](O[C@@H]3C[C@](C)(O)[C@H](O)[C@@H](C)O3)[C@@H](N(C)C)[C@@H]2O)[C@@H](C=O)C[C@@H](C)C(=O)/C=C/C(C)=C[C@@H]1CO[C@H]1O[C@@H](C)[C@H](O)[C@H](OC)[C@@H]1OC`, the Potency entry was “inactive”.

With `C[N+](C)(CCOc1ccccc1)Cc1cccs1` (tested in a mixture with another compound), the Potency entry is “inactive”.

`CCC(=O)OCC(=O)C1(OC(=O)CC)C(C)CC2C3CCC4=CC(=O)C=CC4(C)C3(Cl)C(O)CC21C` (stereo not given): the Potency result was “inactive”.

As to `C/C(=C(\CCO)SSCC1CCCO1)N(C=O)Cc1cnc(C)nc1N` (stereo not given), the Potency result is “inactive”.

Consider `CC[C@H](c1ccccc1)c1noc(CCN(CC)CC)n1`, for which the Potency result was “inactive”.

Take `CC(C)(S)C(=O)N[C@H](CS)C(=O)O`: the Potency result is “inactive”.

For `CC#CC[C@@H](C)[C@@H](O)/C=C/[C@H]1[C@H]2c3cccc(CCCC(=O)O)c3O[C@H]2C[C@@H]1O`, the Potency entry was “inactive”.

`O=C(CO)[C@@H](O)C(O)[C@@H](O)CO` (stereo not given in full): the Potency entry is “inactive”.

Turning to `CC/C(O)=N/S(=O)(=O)c1ccc(-c2c(-c3ccccc3)noc2C)cc1`, the Potency result is “inactive”.

With `COc1ccc2c(C(=S)N(C)CC(=O)O)cccc2c1C(F)(F)F`, the Potency entry is “inactive”.

On to `CC(=O)C1(O)CCC2C3CC(C)C4=CC(=O)CCC4(C)C3CCC21C` (stereo not given), for which the Potency entry is “inactive”.

Turning to `CN1CC[C@H](c2c(O)cc(O)c3c(=O)cc(-c4ccccc4Cl)oc23)[C@@H](O)C1`, the Potency result was “inactive”.

With `CC(=O)C[C@H]1[C@H](O[C@H]2[C@H](OC(C)C(=O)N[C@@H](C)C(=O)N[C@H](CCC(=O)N[C@@H](CCCCN)C(=O)N[C@H](C)C(=O)O)C(N)=O)[C@@H](NC(=O)O)C(O)O[C@@H]2CO)O[C@H](CO)[C@@H](O)[C@@H]1O` (stereo not given in full), the Potency result is “inactive”.

With `CC[C@H]1OC(=O)C[C@@H](O)[C@H](C)[C@@H](O[C@@H]2O[C@H](C)C[C@H](N(C)C)[C@@H]2O)[C@@H](CC=O)C[C@@H](C)C(=O)/C=C\[C@]2(C)O[C@H]2[C@@H]1C`, the Potency result is “inactive”.

Turning to `CC(=O)O[C@H]1CC[C@@]2(C)C(=CCC3C2CC[C@]2(C)C(c4cccnc4)=CCC32)C1` (stereo not given in full), the Potency result is “inactive”.

In another test the target is ATPase family AAA domain-containing protein 5 (Homo sapiens) (UniProt Q96QE3). As to the kind of experiment: qHTS screen for small molecules that inhibit ELG1-dependent DNA repair in human embryonic kidney (HEK293T) cells expressing luciferase-tagged ELG1: Hit Confirmation using MMS Stimulated ELG1 (AID 624249). Also: nearly all actives have a fitted effect of over 60% in size. Also: potency is read from the fitted curve at half-maximal effect. Particulars: HEK293T luciferase-tagged ELG1 level; series mostly up to 46.1 µM. The method in brief:
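Under DNA damage from MMS (final 10 µM), compounds act on ELG1-luc HEK293T cells over 16 h. Decreased luciferase, detected with Amplight, indicates inhibition of the ELG1 response.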
A general note: qHTS replaces the single test concentration by a dilution series.
Regarding `CC(C)(CNC(=O)c1ccc(Cl)c(S(=O)(=O)N2CCc3ccccc3C2)c1)N1CCOCC1`, the Potency was 1.58 µM (active).

Turning to `CCc1ccc(N(CC)c2ncnc3nc[nH]c23)cc1`, the Potency was 17.7 µM (active).

For `COc1ccc(-c2nn(-c3ccccc3)cc2/C=C\C(=O)N2CCOCC2)cc1[N+](=O)[O-]`, the Potency entry is “inactive”.

Consider `NC(=O)c1sc2nc3c(c(-c4ccccc4)c2c1N)CCC3`, for which the Potency was 7.05 µM (active).

With `CN(CC1CCCO1)S(=O)(=O)c1ccc(C(=O)Nc2ccc(F)cc2)cc1` (stereo not given), the Potency was 22.3 µM (active).

For `OCCCNc1nccc(-c2cc(Nc3cccc(Cl)c3)ncn2)n1`, the Potency was 0.629 µM (active).

Regarding `COc1ccccc1C(=O)Nc1ccc(C)c(S(=O)(=O)N2CCCCC2)c1`, the Potency is 14.1 µM (active).

With `COc1ccc(NS(=O)(=O)c2ccc(Oc3c(C#N)cccc3C#N)cc2)cc1`, the Potency was 3.15 µM (active).

On to `Cc1cc2oc(=O)cc(CN3CCN(S(=O)(=O)c4cccs4)CC3)c2cc1C(C)C`, for which the Potency was 8.88 µM (active).

Regarding `COc1ccc(CNc2ncnc3ccccc23)cc1`, the Potency was 1.58 µM (active).

In the case of `Clc1ccc2nc(-c3ccccc3)nc(C(Cl)Cl)c2c1`, the Potency was 2.23 µM (active).

For the compound `CS(=O)(=O)c1ccc2nc(NC(=O)C3CCCCC3)sc2c1`, the Potency result was “inactive”.

On to `CC(=O)c1c(C)n(-c2ccc(C)cc2)c2ccc(O)cc12`, for which the Potency entry is “inactive”.

`Cc1ccc(C)c(S(=O)(=O)N2CCN(c3ncnc4sccc34)CC2)c1`: the Potency is 2.81 µM (active).
